The results in this text go back to PubChem BioAssay AID686978 (National Center for Advancing Translational Sciences (NCATS), 2013).

Each structure is given as a SMILES string. Hit rate of the full screen: of about 420,000 compounds, about 64,000 (15%) were called active. Inconclusive results (about 27%) are left out. These entries were drawn from the full list. Values without a mark were called inactive. The call rests on the fitted dose curve; in most records, active means well fitted inhibition curve with a large enough effect; inconclusive means small, poorly fitted or top-dose-only effect; inactive means flat fitted curve, though single readings scatter.
On the % scale 0 is the no-effect control and ±100 the full control effect; potency means the concentration at half of the fitted maximal effect.

This experiment in a line: qHTS for Inhibitors of human tyrosyl-DNA phosphodiesterase 1 (TDP1): qHTS in cells in absence of CPT. Further: nearly all actives have a fitted effect of over 55% in size. The conditions noted are these: DT40 Tdp1-/- hTDP1 cells, no CPT, ATP luminescence, 48 h; activity change, negative = growth inhibition: at 46.2 µM (top of the series). Summed up:
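Chicken DT40 Tdp1-/- cells stably complemented with human TDP1 were seeded at 400 cells/well with DMSO in place of 20 nM camptothecin. After compound pinning, cells grew at least 48 hr at 37 °C; viability read by CellTiter-Glo luminescence.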
A general note: Quantitative high-throughput screening tests each substance at several concentrations.
In the case of `COc1cccc(NC(=O)C2c3cc(OC)c(OC)cc3C(=O)N(C)C2c2cccnc2)c1` (configuration not stated), the “activity change, negative = growth inhibition” value is -16.5%. Consider `O=c1c(Cl)c(NC2CC2)cnn1-c1ccccc1`, for which the “activity change, negative = growth inhibition” value is -1.63%. Same read-out and setting: for `COc1ccc(S(=O)(=O)N2CCN(C(=O)c3cccs3)CC2)cc1OC` the value was -24.8%. In the case of `Cc1c(CN2CCC(C)CC2)c(=O)n(-c2ccccc2)n1C`, the “activity change, negative = growth inhibition” value is 0.472%. Regarding `CCN(CC)CCn1c(N)c(S(=O)(=O)c2ccccc2)c2nc3ccccc3nc21`, the Potency was 18.4 µM (active). Take `S=C(NCCc1ccccc1)N1CCCCC1`: the “activity change, negative = growth inhibition” value is 14.3%. For `OCCCNC(c1ccccc1)c1ccc(O)cc1` (configuration not stated), the “activity change, negative = growth inhibition” value is -10%. As for `N#CCCN1CCN(S(=O)(=O)c2ccc(S(=O)(=O)NC3CCCCC3)cc2)CC1`, the “activity change, negative = growth inhibition” value is -18.6%. Regarding `C/C(=N\NC(=O)CCn1nc(C)cc1C)C(C)(C)C`, the “activity change, negative = growth inhibition” value was -4.5%.

Turning to `COc1ccc(OC)c(Cc2cnc3nc(N)nc(N)c3c2C)c1`, the Potency is 0.164 µM (active). Regarding `CCCCc1ccc(NC(=O)NCc2cccnc2)cc1`, the “activity change, negative = growth inhibition” value was -28.2%. Regarding `Cc1ccccc1CSCC(=O)NC(=O)NC(C)(C)C`, the “activity change, negative = growth inhibition” value is -25.3%. On to `COc1ccc(-c2nc3cnccn3c2NC2CCCCC2)cc1-c1cccc(Cl)c1`, for which the Potency was 25.9 µM (active). Regarding `CC1Cc2[nH][nH]c(=O)c2C(C2CCCC2)O1` (configuration not stated), the “activity change, negative = growth inhibition” value is -27.8%. As for `CC(C)[C@H](NC(=O)c1ccc(F)cc1)C(=O)OCC(=O)NC(=O)c1cccn1C`, the “activity change, negative = growth inhibition” value is -6.12%. With `COc1ccc(C(CNC(=O)c2ccc(S(=O)(=O)Nc3ccccc3F)cc2)N(C)C)cc1` (configuration not stated), the “activity change, negative = growth inhibition” value is 0.312%. Take `Cc1cc(C)nc(N/N=C/c2ccncc2)n1`: the “activity change, negative = growth inhibition” value was 1.16%. On to `Cc1ccc(N=Nc2c(C)[nH]n(-c3ccccc3)c2=O)cc1`, for which the “activity change, negative = growth inhibition” value is 1.78%. In the case of `Cc1nc(-c2ccc(F)cc2)c(CC(=O)N(C)CC(=O)Nc2c(C)cccc2C)s1`, the “activity change, negative = growth inhibition” value is -0.693%. Regarding `CC(=O)Nc1ccc(OC(=O)COc2ccc(Br)cc2)cc1`, the “activity change, negative = growth inhibition” value was 22.7%. On to `N#CCCN(C(=O)COC(=O)c1ccc(S(=O)(=O)N2CCCCCC2)cc1)c1ccccc1`, for which the “activity change, negative = growth inhibition” value was -20.9%.

On to `CC(=O)O[C@H]1CC[C@@]2(C)[C@@H](CC[C@@H]3[C@@H]2CC[C@]2(C)[C@@H](C(C)(C)O)C[C@@H]32)C1`, for which the “activity change, negative = growth inhibition” value was -13.8%.

On to `CCOC(=O)N1CCN(S(=O)(=O)c2ccc(C(=O)Nc3ccc(F)cc3F)cc2)CC1`, for which the Potency is 1.64 µM (active). With `CCN(CC)P(=O)(/C(Cl)=C\Nc1c(C)n(C)n(-c2ccccc2)c1=O)N(CC)CC`, the “activity change, negative = growth inhibition” value was -4.15%. For `O=C(c1ccc(N2CCCC2=O)cc1)N1CCN(c2ccc(C(F)(F)F)cc2[N+](=O)[O-])CC1`, the Potency was 2.31 µM (active). As to `Cc1ccc2occ(/C=N/NC(=O)c3ccccc3C)c(=O)c2c1`, the Potency is 14.6 µM (active).

For the compound `Fc1ccc2cnc(-c3ccccc3)cc2c1`, the Potency result was “inactive”. For `OCC(CO)(CO)NCc1ccc(-c2ccccc2)cc1`, the “activity change, negative = growth inhibition” value was -20.5%. As for `CCCCC[C@@H]1C=C(C(=O)OCC)[C@H](c2ccccc2)N1S(=O)(=O)c1ccc(C)cc1`, the Potency was 10.3 µM (active). As for `COc1ccc(C2CC(=O)NC(=O)C2)cc1`, the “activity change, negative = growth inhibition” value is -0.287%. Consider `N#CCSc1nc(-c2ccccc2)nc2ccc(F)cc12`, for which the “activity change, negative = growth inhibition” value was -14%. As to `CCOCc1nnc(NC(=O)CCC2CCCCC2)s1`, the “activity change, negative = growth inhibition” value was -26.3%.

In the case of `COc1ccc(Cc2nnc(NC(=O)Cc3cccs3)s2)cc1`, the “activity change, negative = growth inhibition” value was -1.02%. Same read-out and setting: with `COc1cc(OC)c(C(=O)NNC(=O)c2ccc(NS(=O)(=O)c3cccs3)cc2)cc1OC` the figure was 3.62%. For `S=c1[nH]nc(-c2ccncc2)n1/N=C/c1ccccc1Cl`, the “activity change, negative = growth inhibition” value was -7.12%. As to `O=C(CNC(=O)c1ccccc1Br)NNC(=O)c1cccs1`, the “activity change, negative = growth inhibition” value is 3.7%. Regarding `Cc1ccc(S(=O)(=O)Nc2ccc3ncccc3c2)cc1`, the Potency was 9.2 µM (active).

Consider `COc1ccc(CCC(=O)c2c(O)cc(OC3OC(CO)C(O)C(O)C3O[C@@H]3OC(C)C(O)C(O)C3O)cc2O)cc1O` (some centres not stated), for which the “activity change, negative = growth inhibition” value was -8.37%. Regarding `CCSc1nnc(-c2cc3c(s2)-c2ccccc2CC3)o1`, the “activity change, negative = growth inhibition” value is -24%.

With `O=C(CCNc1n[nH]c(=O)[nH]c1=O)N/N=C\c1ccc(Br)cc1`, the “activity change, negative = growth inhibition” value was 0.678%. Take `CC(C)c1nc2cc(C(=O)NC(C)c3cnn(C)c3)ccc2o1` (configuration not stated): the “activity change, negative = growth inhibition” value is -0.753%. As for `CN(C)C(CNC(=O)c1cccc(C#N)c1)c1ccco1` (configuration not stated), the “activity change, negative = growth inhibition” value is -2.74%. In the case of `O=C(COc1ccccc1)Nc1nonc1NC(=O)COc1ccccc1`, the “activity change, negative = growth inhibition” value is -12.1%. Regarding `Cc1ccc(C)c(NC(=O)Cn2ccn(-c3ccc(F)cc3)c(=O)c2=O)c1`, the “activity change, negative = growth inhibition” value is 18%. On to `CCOc1cc(C2C(C(=O)c3ccco3)=C(O)C(=O)N2Cc2ccccc2)ccc1O` (configuration not stated), for which the “activity change, negative = growth inhibition” value was -10.7%. For `Cc1ccc(C(=O)N/C(=C\c2ccco2)C(=O)NC2CCS(=O)(=O)C2)cc1` (configuration not stated), the “activity change, negative = growth inhibition” value was 6.49%. Same read-out and setting: with `COc1ccc(/C=N/NC(=O)c2cccc(C(F)(F)F)c2)cc1` the figure was -2.42%. For the compound `O=C(NCc1cccs1)C1CCN(S(=O)(=O)c2ccc3c(c2)OCCO3)CC1`, the “activity change, negative = growth inhibition” value was -23.7%. `CCOC(=O)C1CCN(C(=O)CN2C(=O)c3cccnc3Oc3ccc(C)cc32)CC1`: the “activity change, negative = growth inhibition” value is 10.2%. On the same count and under the same terms, with `COCCNC(=O)Cn1cc(C(=O)c2cccs2)c2ccccc21` the figure was 6.96%. For `CCC(=O)N(C)C(c1ccccc1Cl)c1nnnn1-c1c(C)cccc1C` (configuration not stated), the Potency was 18.4 µM (active). In the case of `COc1ccc(S(=O)(=O)N2CCCC2CNC(=O)C(=O)NC2CC2)cc1` (configuration not stated), the “activity change, negative = growth inhibition” value was 11.9%.
